Several values for one entry are separate records, joined by “and”; a condition that tells them apart may be missing. Equal values may be shown once. Unmarked numbers belong to inactive results. Activity calls are given as the source filed them.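 The calls were made as follows: active = inhibition reaching about 16% in any single replicate (limit read from the data); inactive = the rest.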

These results are taken from PubChem BioAssay AID504710 (Sanford-Burnham Center for Chemical Genomics, 2011).

In this assay the target is Hexokinase HKDC1 (Homo sapiens) (UniProt Q2TB90). Nature of the assay: compounds lowering human HKDC1 activity – biochemical, single concentration, confirmation (AID 504710). The conditions noted are these: recombinant HKDC1, G6PDH/diaphorase/resazurin fluorescence; at 20 µM; stronger effect = higher value. A general note: Alamar Blue is a resazurin reagent that responds to reducing activity.
Chain of Hexokinase HKDC1 (Homo sapiens) (Q2TB90 whole entry, looked up): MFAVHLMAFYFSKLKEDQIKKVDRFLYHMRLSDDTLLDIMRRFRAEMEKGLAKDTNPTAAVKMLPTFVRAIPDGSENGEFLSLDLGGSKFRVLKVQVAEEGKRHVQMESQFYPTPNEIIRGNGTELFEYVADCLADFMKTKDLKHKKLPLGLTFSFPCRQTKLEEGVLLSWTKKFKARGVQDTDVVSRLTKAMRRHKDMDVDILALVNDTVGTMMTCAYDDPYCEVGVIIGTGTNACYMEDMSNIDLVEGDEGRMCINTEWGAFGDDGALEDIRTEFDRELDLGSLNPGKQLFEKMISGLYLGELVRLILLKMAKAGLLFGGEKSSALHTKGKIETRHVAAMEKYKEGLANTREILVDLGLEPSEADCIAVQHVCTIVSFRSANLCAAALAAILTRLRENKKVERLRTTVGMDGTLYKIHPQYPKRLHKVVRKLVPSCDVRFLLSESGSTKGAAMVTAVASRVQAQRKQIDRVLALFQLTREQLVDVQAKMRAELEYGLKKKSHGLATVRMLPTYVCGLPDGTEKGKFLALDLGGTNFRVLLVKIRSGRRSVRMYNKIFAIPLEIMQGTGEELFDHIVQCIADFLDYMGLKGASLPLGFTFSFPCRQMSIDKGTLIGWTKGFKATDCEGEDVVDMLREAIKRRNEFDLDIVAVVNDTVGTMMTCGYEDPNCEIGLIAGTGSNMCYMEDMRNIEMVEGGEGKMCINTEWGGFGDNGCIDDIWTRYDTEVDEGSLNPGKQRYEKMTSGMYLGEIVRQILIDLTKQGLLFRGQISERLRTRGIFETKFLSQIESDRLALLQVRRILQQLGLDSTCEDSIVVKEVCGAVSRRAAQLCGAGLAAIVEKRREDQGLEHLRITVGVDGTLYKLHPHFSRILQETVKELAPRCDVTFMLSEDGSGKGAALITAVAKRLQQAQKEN
On to `CCOc1ccc2c(c1)C(NC(C)=O)C(=O)N2CCN1CCOCC1` (configuration not stated), for which the inhibition (as a rule, the relative decrease from the control value, in per cent) was 60.9% (active). Regarding `CNCc1ccccc1Sc1cc(O)ccc1O`, the inhibition was 64.6% (active). For `Cc1nc2c(O)c3c(c(O)c2nc1C)C1C=CC3CC1` the value was 89.5% (active); for `Cc1ccc2cc(CCNC(=O)c3ccc(S(=O)(=O)N4CCCCC4)cc3)c(=O)[nH]c2c1`, 39.8% (active); for `O=C1C=C(NCc2ccccc2)c2ccccc2C1=O`, 56% (active). With `COc1ccc(CN2C(=O)c3cccnc3C2O)cc1` (configuration not stated), the inhibition is 35.8% (active). On to `Cc1ccc(-n2c3nc(=O)[nH]c(=O)c-3cc3cc([N+](=O)[O-])ccc32)cc1`, for which the inhibition is 56.2% (active).

Consider `Cc1cc(C)c(S(=O)(=O)/N=C2\C=C(Nc3ccc(C(=O)O)cc3)C(=O)c3ccccc32)c(C)c1`, for which the inhibition was 39.5% (active). As to `CCCCN(CCCC)C(=S)N/N=C/c1c(C)[nH]n(-c2ccccc2)c1=O`, the inhibition was -65%. For `Cc1nc2c(c(=O)c3ccccc3n2C)c(=O)n1-c1ccc(F)cc1` the value was 52.9% (active).

For `CN(C)Cc1cc(O)c(CN(C)C)cc1O`, the inhibition is 70.3% (active).

Consider `O=C(O)CSc1cc(NS(=O)(=O)c2cccc([N+](=O)[O-])c2)c2ccccc2c1O`, for which the inhibition is 47.9% (active). In the case of `CCCCNC(=O)c1sc(=S)n2c1[nH]c(=O)c1ccccc12`, the inhibition was 56.5% (active). The value for `COc1cc(SC#N)ccc1N=Cc1c(C)[nH]n(-c2ccc(Cl)cc2)c1=O` was -38.2%. The value for `NC1=C(Cl)C(=O)c2ccc(S(N)(=O)=O)cc2C1=O` was -42.9%.

With `CCc1nc2sc3c(=O)[nH]cnc3c2c2c1CSC(C)(C)C2`, the inhibition is 30.5% (active). The value for `COc1cc(N=c2ssnc2Cl)c(OC)cc1Cl` was -58.8% and -56.9%; that for `COC(=O)c1ccccc1NC1=C/C(=N\S(=O)(=O)c2ccc(C(=O)O)cc2)c2ccccc2C1=O` was 86% (active); that for `O=C1C=CC(=O)c2c(O)c(CO)c(CO)c(O)c21` was 39.3% (active). As to `COC1=C(OC)C(=O)C(Sc2ccc3ccccc3c2)=CC1=O`, the inhibition is 71.3% (active). The value for `CC(=O)N1CCN(C2c3cccc4cccc(c34)C2NS(=O)(=O)c2ccccc2)CC1` (configuration not stated) was -45.3%; that for `O=C(NC1=CC(=O)c2ccccc2C1=O)c1ccccc1` was 69.9% (active). The value for `COC(=O)c1cc(C)nc2c1C(=O)C(=O)C=C2N1CCOCC1` was 65.8% (active); that for `Cc1ccc(N=C2C(=S)N(c3ccc(C)cc3)C(=N)N2/N=C/c2ccc(Cl)cc2)cc1` was -45.3%. `CCc1nc2c(c(=O)c3ccccc3n2C)c(=O)n1-c1ccc(F)cc1`: the inhibition is 72.7% (active). The value for `O=C1NC(=S)N/C1=C/c1cc2c(cc1[N+](=O)[O-])OCO2` was -36.6%; that for `CC(=O)C1=C(c2cccc([N+](=O)[O-])c2)N(C(C)=O)n2c(C)nnc2S1` was -387%. The value for `O=C1C(C2=C(O)c3ccccc3C2=O)=Nc2ccccc21` was -162%; that for `CCc1ccc(S(=O)(=O)/N=C2\C=C(Nc3ccc(C(=O)O)cc3)C(=O)c3ccccc32)cc1` was 59.8% (active); that for `C[N+](C)(CCCCCC[N+](C)(C)CCCN1C(=O)c2cccc3cccc(c23)C1=O)CCCN1C(=O)c2cccc3cccc(c23)C1=O` was -82%. Turning to `CC[n+]1c(/C=C2\Sc3ccccc3N2C)ccc2cccc(C)c21`, the inhibition was -37.8%. As for `CCCc1nc2c(c(=O)c3ccccc3n2C)c(=O)n1-c1ccc(F)cc1`, the inhibition was 58.5% (active). With `Cc1cccc(-n2c3nc(=O)[nH]c(=O)c-3cc3cc([N+](=O)[O-])ccc32)c1`, the inhibition was 46.6% (active).

With `NC(=NCc1ccc2c(c1)OCO2)NC(=O)c1ccccc1`, the inhibition is 16.7% (active). As to `O=C(Nc1ccc(N2CCCC2)cc1)c1cccc(-c2cc3ccccc3oc2=O)c1`, the inhibition was -24.8%.

In the case of `Cc1nc([N+](=O)[O-])c(Br)n1Cc1ccc(Cl)c(Cl)c1`, the inhibition was 53.8% (active). In the case of `NC1=C(Br)C(=O)c2ncccc2C1=O`, the inhibition is 50.8% (active).
